Experimental data reported in PubChem BioAssay (Tox21).
Several values for one entry are separate records, joined by “and”; a condition that tells them apart may be missing. Equal entries are not always repeated. Records with an inconclusive call do not appear. A call without a number means that no potency is given here. More than one record can exist for a structure, and the calls need not agree. Activity calls are given as the source filed them. The call rests on the fitted dose curve; in most records, active means well fitted curve in the direction sought with a large enough effect in the repeat runs; inconclusive means weak or mixed curves; inactive means no such curve, though single readings can be large; an effect the other way counts as inactive or inconclusive.

What was measured:
[1] = target: Cytochrome P450 2D6 (Homo sapiens) (UniProt P10635); experiment: Cytochrome P450 Family 2 Subfamily D Member 6 (CYP2D6) small molecule antagonists: luciferase reporter qHTS assay (AID 1671196); further: nearly all actives have a fitted effect of over 50% in size; on activity change, negative = inhibition: series mostly up to about 120 µM
Procedure, shortened: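 Luminescence (RLU), read 20 min after detection reagent, indicated CYP2D6 conversion of proluciferin to luciferin during a 1 h NADPH-dependent reaction at room temperature.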

[2] = target: Cytochrome P450 2C19 (Homo sapiens) (UniProt P33261); experiment: Cytochrome P450 Family 2 Subfamily C Member 19 (CYP2C19) small molecule antagonists: luciferase reporter qHTS assay (AID 1671197); further: nearly all actives have a fitted effect of over 65% in size; on activity change, negative = inhibition: series mostly up to about 120 µM
Procedure, shortened: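 First, compounds are pinned into enzyme-substrate mix and held 10 min at room temperature. Second, NADPH regeneration solution is added and plates incubate 1 h at 37C. Third, detection reagent is added and luminescence read after 20 min.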

[3] = target: Cytochrome P450 2C9 (Homo sapiens) (UniProt P11712); experiment: Cytochrome P450 Family 2 Subfamily C Member 9 (CYP2C9) small molecule antagonists: luciferase reporter qHTS assay (AID 1671198); further: nearly all actives have a fitted effect of over 50% in size; on activity change, negative = inhibition: series mostly up to about 120 µM
Procedure, shortened: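 CYP2C9 activity was measured with a P450-Glo proluciferin substrate. Enzyme–substrate mix was held with compound for 10 min at room temperature, then NADPH regeneration solution was added for 1 h at 37C. Luciferin product was read as luminescence.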

[4] = target: Cytochrome P450 1A2 (Homo sapiens) (UniProt P05177); experiment: Cytochrome P450 Family 1 Subfamily A Member 2 (CYP1A2) small molecule antagonists: luciferase reporter qHTS assay (AID 1671199); further: nearly all actives have a fitted effect of over 50% in size; on activity change, negative = inhibition: series mostly up to about 120 µM
Procedure, shortened: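 CYP1A2 turnover of a luminogenic substrate was quantified after 1 h with NADPH regeneration at room temperature. Furafylline served as positive control.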

[5] = target: Voltage-gated inwardly rectifying potassium channel KCNH2 (Homo sapiens) (UniProt Q12809); experiment: Human Ether-a-go-go-Related Gene (hERG) channel small molecule antagonists: fluorescence cell-based qHTS assay (AID 1671200); further: nearly all actives have a fitted effect of over 50% in size;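 on activity change, negative = inhibition: hERG-expressing U2OS cells given a thallium stimulus after FluxOR II dye loading; series mostly up to about 77 µM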
Procedure, shortened: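 Cell line hERG-U2OS; dye FluxOR II, 1 h RT dark; Tl+ stimulus; ex 480/em 540 nm, read each second for 2 min.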

[6] = target: Cytochrome P450 3A4 (Homo sapiens) (UniProt P08684); experiment: Cytochrome P450 Family 3 Subfamily A Member 4 (CYP3A4) small molecule antagonists: luciferase reporter qHTS assay (AID 1671201); further: nearly all actives have a fitted effect of over 50% in size; on activity change, negative = inhibition: series mostly up to about 120 µM
Procedure, shortened: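 Room-temperature assay throughout: 10 min compound–enzyme/substrate preincubation, 1 h reaction after NADPH regeneration solution, 20 min detection. Luciferin formed from proluciferin substrate is quantified by luminescence.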
Potency means the concentration at half of the fitted maximal effect.

Sequence of Cytochrome P450 1A2 (Homo sapiens) (P05177 whole entry, looked up): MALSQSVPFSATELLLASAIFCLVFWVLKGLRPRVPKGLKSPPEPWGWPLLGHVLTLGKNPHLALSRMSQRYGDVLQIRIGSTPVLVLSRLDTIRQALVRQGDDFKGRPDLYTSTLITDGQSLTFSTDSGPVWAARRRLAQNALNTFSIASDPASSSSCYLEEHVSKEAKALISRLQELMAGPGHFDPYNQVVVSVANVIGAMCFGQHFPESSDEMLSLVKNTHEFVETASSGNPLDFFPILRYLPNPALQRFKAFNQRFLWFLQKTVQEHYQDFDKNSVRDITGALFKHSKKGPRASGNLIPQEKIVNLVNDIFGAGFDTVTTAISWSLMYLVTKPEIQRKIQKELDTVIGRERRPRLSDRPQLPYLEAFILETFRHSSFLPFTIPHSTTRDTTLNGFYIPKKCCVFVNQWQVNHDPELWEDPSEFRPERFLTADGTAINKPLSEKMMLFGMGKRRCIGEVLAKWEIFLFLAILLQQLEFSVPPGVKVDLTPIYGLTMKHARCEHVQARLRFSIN
Sequence of Cytochrome P450 2C19 (Homo sapiens) (P33261 whole entry, looked up): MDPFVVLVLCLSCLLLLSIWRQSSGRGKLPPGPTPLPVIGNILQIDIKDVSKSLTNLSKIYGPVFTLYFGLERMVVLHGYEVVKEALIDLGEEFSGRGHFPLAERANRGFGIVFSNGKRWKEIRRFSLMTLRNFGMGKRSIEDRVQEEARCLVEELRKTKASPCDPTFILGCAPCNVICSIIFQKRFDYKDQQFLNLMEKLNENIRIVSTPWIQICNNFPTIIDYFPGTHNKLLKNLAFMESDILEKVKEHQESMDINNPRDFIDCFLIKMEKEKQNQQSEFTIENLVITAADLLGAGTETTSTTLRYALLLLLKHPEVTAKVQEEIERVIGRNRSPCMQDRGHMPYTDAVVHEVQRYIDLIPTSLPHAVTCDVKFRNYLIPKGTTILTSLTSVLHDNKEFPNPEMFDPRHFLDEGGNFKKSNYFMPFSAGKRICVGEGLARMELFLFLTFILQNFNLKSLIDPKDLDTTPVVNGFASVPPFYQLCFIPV
Sequence of Cytochrome P450 3A4 (Homo sapiens) (P08684 whole entry, looked up): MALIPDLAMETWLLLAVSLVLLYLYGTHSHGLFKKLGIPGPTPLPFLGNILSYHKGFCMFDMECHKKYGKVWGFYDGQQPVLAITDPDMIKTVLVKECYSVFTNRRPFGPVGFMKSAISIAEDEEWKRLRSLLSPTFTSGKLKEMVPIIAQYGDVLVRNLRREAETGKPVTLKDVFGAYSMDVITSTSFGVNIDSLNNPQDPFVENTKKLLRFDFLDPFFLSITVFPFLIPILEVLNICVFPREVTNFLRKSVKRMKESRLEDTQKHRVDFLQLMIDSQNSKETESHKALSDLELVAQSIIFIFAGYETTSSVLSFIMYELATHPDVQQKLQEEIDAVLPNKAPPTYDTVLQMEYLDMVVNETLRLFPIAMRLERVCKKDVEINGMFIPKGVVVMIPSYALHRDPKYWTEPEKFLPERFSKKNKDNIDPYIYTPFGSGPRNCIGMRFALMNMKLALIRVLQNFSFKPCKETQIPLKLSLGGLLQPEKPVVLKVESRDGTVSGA
Sequence of Cytochrome P450 2C9 (Homo sapiens) (P11712 whole entry, looked up): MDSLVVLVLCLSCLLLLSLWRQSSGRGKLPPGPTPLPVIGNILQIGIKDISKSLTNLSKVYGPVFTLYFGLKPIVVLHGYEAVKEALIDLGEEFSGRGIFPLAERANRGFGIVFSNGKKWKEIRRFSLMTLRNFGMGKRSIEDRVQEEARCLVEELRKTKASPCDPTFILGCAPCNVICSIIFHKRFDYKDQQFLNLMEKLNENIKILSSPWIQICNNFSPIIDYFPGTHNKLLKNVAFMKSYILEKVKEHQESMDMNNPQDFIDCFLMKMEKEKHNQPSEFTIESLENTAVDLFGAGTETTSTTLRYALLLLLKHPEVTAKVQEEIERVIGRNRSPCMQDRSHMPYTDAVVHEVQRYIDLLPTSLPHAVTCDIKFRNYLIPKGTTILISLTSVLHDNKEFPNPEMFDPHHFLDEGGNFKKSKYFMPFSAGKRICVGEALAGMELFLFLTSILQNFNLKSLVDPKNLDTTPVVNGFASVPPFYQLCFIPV
Sequence of Voltage-gated inwardly rectifying potassium channel KCNH2 (Homo sapiens) (Q12809 whole entry, looked up): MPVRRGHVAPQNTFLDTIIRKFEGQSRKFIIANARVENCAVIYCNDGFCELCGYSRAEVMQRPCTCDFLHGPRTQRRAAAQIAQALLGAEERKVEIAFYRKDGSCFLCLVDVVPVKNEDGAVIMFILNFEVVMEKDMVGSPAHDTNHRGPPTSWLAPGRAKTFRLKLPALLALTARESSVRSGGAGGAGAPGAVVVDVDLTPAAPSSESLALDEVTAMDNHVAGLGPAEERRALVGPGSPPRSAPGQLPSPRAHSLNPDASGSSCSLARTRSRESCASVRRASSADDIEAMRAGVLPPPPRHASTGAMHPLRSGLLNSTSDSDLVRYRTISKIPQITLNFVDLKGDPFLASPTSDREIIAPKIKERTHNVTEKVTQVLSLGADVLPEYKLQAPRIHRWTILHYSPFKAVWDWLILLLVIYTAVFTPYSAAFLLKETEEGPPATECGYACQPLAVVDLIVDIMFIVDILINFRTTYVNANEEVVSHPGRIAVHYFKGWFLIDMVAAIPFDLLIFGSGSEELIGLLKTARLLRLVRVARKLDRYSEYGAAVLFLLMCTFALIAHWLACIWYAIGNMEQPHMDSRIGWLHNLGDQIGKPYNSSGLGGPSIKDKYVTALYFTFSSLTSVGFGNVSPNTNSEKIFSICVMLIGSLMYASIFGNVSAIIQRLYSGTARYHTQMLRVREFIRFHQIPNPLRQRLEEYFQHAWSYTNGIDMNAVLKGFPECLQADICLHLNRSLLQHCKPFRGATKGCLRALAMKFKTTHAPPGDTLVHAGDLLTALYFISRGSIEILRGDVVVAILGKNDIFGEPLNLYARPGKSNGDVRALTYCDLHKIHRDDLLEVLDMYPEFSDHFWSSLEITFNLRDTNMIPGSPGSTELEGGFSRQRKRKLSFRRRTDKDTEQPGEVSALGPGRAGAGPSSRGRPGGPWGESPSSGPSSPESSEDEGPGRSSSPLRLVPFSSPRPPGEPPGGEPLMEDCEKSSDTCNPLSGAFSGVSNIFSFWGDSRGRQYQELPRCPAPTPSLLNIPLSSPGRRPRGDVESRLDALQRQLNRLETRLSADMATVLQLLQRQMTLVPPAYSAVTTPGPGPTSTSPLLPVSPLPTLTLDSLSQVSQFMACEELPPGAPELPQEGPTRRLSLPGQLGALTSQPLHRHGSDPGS
Sequence of Cytochrome P450 2D6 (Homo sapiens) (P10635 whole entry, looked up): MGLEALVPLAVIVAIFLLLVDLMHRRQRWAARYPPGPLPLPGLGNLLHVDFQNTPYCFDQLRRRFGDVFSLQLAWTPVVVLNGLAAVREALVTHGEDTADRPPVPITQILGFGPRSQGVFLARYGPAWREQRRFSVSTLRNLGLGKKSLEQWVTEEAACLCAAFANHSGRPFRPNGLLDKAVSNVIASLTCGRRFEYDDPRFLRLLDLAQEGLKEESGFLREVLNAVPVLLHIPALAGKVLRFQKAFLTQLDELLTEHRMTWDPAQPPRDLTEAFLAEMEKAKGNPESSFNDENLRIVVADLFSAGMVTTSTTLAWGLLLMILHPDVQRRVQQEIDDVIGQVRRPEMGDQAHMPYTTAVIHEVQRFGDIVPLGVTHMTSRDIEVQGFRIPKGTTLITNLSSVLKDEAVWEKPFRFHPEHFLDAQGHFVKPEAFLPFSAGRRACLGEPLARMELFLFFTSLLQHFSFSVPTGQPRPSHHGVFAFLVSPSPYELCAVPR

Row | SMILES | Potency [1] | Potency [2] | Potency [3] | Potency [4] | Potency [5] | Potency [6] | activity change, negative = inhibition [2] | activity change, negative = inhibition [4]
1 | CCOCCOCCO | inactive | 36.6 µM (active) and inactive | inactive | inactive | inactive | inactive | – | –
2 | OCCO | 34.6 µM (active) and inactive | inactive | inactive | inactive | inactive | inactive | – | –
3 | CCCCC(CC)COP(=O)(OCC(CC)CCCC)OCC(CC)CCCC (stereo not given) | inactive | inactive and 71 µM (active) | inactive | inactive | inactive | inactive and 5.64 µM (active) | – | –
4 | OC1CCCCCCCCCCC1 | inactive | inactive | inactive | 25.2 µM (active) | inactive | – | – | –
5 | CC(=O)CC/C=C(\C)CCC=C(C)C | inactive | inactive and 39.9 µM (active) | inactive and 35.6 µM (active) | inactive and 39.9 µM (active) | inactive | inactive and 17.8 µM (active) | – | –
6 | C[Si](C)(C)O[Si](C)(C)C | inactive | inactive | inactive | inactive | inactive | inactive | – | –
7 | O=C1OC2(c3cc(Br)c(O)c(Br)c3Oc3c2cc(Br)c(O)c3Br)c2c(Cl)c(Cl)c(Cl)c(Cl)c21 | 24.2 µM (active) | 38.4 µM (active) | 10 µM (active) and 17.2 µM (active) | 12.6 µM (active) | inactive | 71.1 µM (active) and inactive | – | –
8 | Clc1nc(Cl)c(Cl)c(Cl)c1Cl | inactive | 31.9 µM (active) | inactive | inactive | inactive | inactive | – | –
9 | O=C(c1ccccc1)c1ccccc1O | 40.9 µM (active) | 3.65 µM (active) and 22.4 µM (active) | 40.9 µM (active) and 63.3 µM (active) | 11.5 µM (active) and 15.9 µM (active) | inactive | inactive | – | –
10 | CN1C(C(=O)Nc2ccccn2)=C(O)c2ccccc2S1(=O)=O | 40.3 µM (active) and inactive | inactive | 12.7 µM (active) and 13.8 µM (active) | inactive | inactive | inactive | – | –
11 | COc1c(Cl)c(Cl)c(Cl)c(Cl)c1Cl | inactive | inactive | inactive | 28.4 µM (active) and 5.03 µM (active) | inactive | inactive | – | –
12 | COC(=O)c1ccccc1 | inactive | inactive | inactive | inactive | inactive | inactive | – | –
13 | O=C(Nc1ccc([N+](=O)[O-])cc1Cl)c1cc(Cl)ccc1O | inactive | – | 25.2 µM (active) | 20 µM (active) | inactive | – | -2.19% [at 23.6 µM] (inactive) | -15.9% [at 23.6 µM] (inactive)
14 | Nc1ccc(Nc2ccccc2)cc1 | 35.2 µM (active) and 35.6 µM (active) | 24.9 µM (active) and 10 µM (active) and 12.6 µM (active) | 15.7 µM (active) and 25.2 µM (active) and 10 µM (active) | 35.2 µM (active) and 35.6 µM (active) and 31.7 µM (active) | inactive | 5.58 µM (active) and 11.3 µM (active) and 7.96 µM (active) | – | –
15 | CCCCCCCCCC(=O)OC | inactive | inactive | inactive | inactive | inactive | inactive | – | –
16 | Cc1cccc(N(C)C(=S)Oc2ccc3ccccc3c2)c1 | inactive | 1.26 µM (active) and 977 nM (active) | 8.94 µM (active) and 6.92 µM (active) | 10 µM (active) and 9.77 µM (active) | – | – | – | –
17 | O=C(c1ccccc1)c1ccc(O)cc1O | 8.12 µM (active) and 20 µM (active) | 9.11 µM (active) and 22.4 µM (active) | 57.5 µM (active) and 39.9 µM (active) | 25.7 µM (active) and 31.7 µM (active) | inactive | 14.4 µM (active) and 25.2 µM (active) | – | –
18 | COC(C)COC(C)COC(C)CO (stereo not given) | inactive | inactive | 22.4 µM (active) | inactive | inactive | inactive | – | –
19 | Cc1ncc[nH]1 | inactive | 39.8 µM (active) and inactive | inactive | inactive | inactive | – | – | –
20 | O=S(=O)(O)c1ccc(O)cc1 | inactive | inactive | inactive | inactive | inactive | inactive | – | –
21 | CCCCC(CC)COCC1CO1 (stereo not given) | inactive | inactive | inactive | inactive | inactive | inactive | – | –
22 | CCCCNS(=O)(=O)c1ccccc1 | inactive | 7.01 µM (active) and 17.8 µM (active) | 35.1 µM (active) and 35.6 µM (active) | inactive | inactive | inactive | – | –

Row | SMILES | Potency [1] | Potency [2] | Potency [3] | Potency [4] | Potency [5] | Potency [6] | activity change, negative = inhibition [2] | activity change, negative = inhibition [4]
23 | Cc1c(OCC(F)(F)F)ccnc1CS(=O)c1nc2ccccc2[nH]1 (stereo not given) | 2.83 µM (active) and 1.23 µM (active) | 5.64 µM (active) and 3.89 µM (active) | 35.6 µM (active) and 12.3 µM (active) | 31.7 µM (active) and 13.8 µM (active) | inactive | – | – | –
24 | CCOC(=O)C(C#N)=C(c1ccccc1)c1ccccc1 | inactive | 5.64 µM (active) and 4.9 µM (active) | 5.03 µM (active) and 4.9 µM (active) | 3.56 µM (active) and 1.62 µM (active) | inactive | inactive | – | –
25 | Nc1ccc(Cl)cc1Cl | inactive | inactive | inactive | 31.4 µM (active) and 39.9 µM (active) | inactive | – | – | –
26 | CC(C(=O)O)c1cccc(C(=O)c2ccccc2)c1 (stereo not given) | inactive | 39.9 µM (active) | 31.7 µM (active) and 30.9 µM (active) | inactive and 24.5 µM (active) | inactive | inactive | – | –
27 | CCCc1c(OCCCCc2nn[nH]n2)ccc(C(C)=O)c1O | inactive | 159 nM (active) and 174 nM (active) | 159 nM (active) and 246 nM (active) | 35.6 µM (active) and 30.9 µM (active) | inactive | – | – | –
28 | CC(C)OC(=O)C(C)(C)Oc1ccc(C(=O)c2ccc(Cl)cc2)cc1 | inactive | 8.94 µM (active) and 5.49 µM (active) | 3.56 µM (active) and 1.74 µM (active) | 35.6 µM (active) | 27.5 µM (active) and 8.49 µM (active) | inactive | – | –
29 | O=CCc1ccccc1 | inactive | 19.9 µM (active) and 5.64 µM (active) | 25 µM (active) and 5.03 µM (active) | 39.9 µM (active) | inactive | inactive | – | –
30 | C=C(C)C(=O)OCCOC(=O)C(=C)C | inactive | inactive | inactive | inactive and 35.6 µM (active) | inactive | inactive | – | –
31 | Nc1ncnc2nc[nH]c12 | inactive | inactive | inactive | inactive | inactive | inactive | – | –
32 | C#C[C@]1(O)CC[C@H]2[C@@H]3CCc4cc(OC)ccc4[C@H]3CC[C@@]21C | inactive | 3.56 µM (active) and 2.19 µM (active) | 5.64 µM (active) and 6.92 µM (active) | 7.1 µM (active) and 9.77 µM (active) | inactive | – | – | –
33 | CC(=O)Oc1ccccc1C(=O)Nc1ncc([N+](=O)[O-])s1 | 7.25 µM (active) and 7.76 µM (active) | 3.63 µM (active) and 2.45 µM (active) | 4.57 µM (active) and 2.75 µM (active) | 6.46 µM (active) and 7.76 µM (active) | inactive | – | – | –
34 | CC(=O)C1(C)CC2=C(CCCC2(C)C)CC1C (stereo not given) | inactive | inactive | inactive | inactive | inactive | inactive | – | –
35 | CC(C)Oc1ccc2c(=O)c(-c3ccccc3)coc2c1 | inactive | inactive | 17.4 µM (active) and 27.5 µM (active) | 12.3 µM (active) and 6.45 µM (active) | inactive | inactive | – | –
36 | NC=O | inactive | inactive | inactive | inactive | inactive | inactive | – | –
37 | CCCCOCCOCCO | inactive | inactive | inactive | inactive | inactive | inactive | – | –
38 | O=C(COc1ccc(Cl)cc1)N1CCN(Cc2ccc3c(c2)OCO3)CC1 | 1.59 µM (active) and 2.45 µM (active) | 17.8 µM (active) and 17.4 µM (active) | 28.3 µM (active) and 13.8 µM (active) | 28.3 µM (active) and 17.4 µM (active) | 19.5 µM (active) and 8.49 µM (active) | – | – | –
39 | CN(C)CCC=C1c2ccccc2CCc2ccccc21 | 2.52 µM (active) and 5.64 µM (active) and 5.49 µM (active) | 7.97 µM (active) and 31.7 µM (active) | inactive | inactive | – | inactive | – | –
40 | c1ccc2cc(Nc3ccc(Nc4ccc5ccccc5c4)cc3)ccc2c1 | inactive | inactive | inactive | – | inactive | inactive | – | –
41 | O=C(/C=C/c1ccccc1)OCc1ccccc1 | inactive | 17.8 µM (active) and 9.77 µM (active) | 17.8 µM (active) and 13.8 µM (active) | 11.2 µM (active) and 6.92 µM (active) | – | inactive | – | –
42 | CCC(C)CO (stereo not given) | inactive | 35.1 µM (active) and inactive | inactive | inactive | inactive | inactive | – | –
43 | COC(=O)CCC(=O)OC | inactive | inactive | inactive | – | inactive | inactive | – | –
44 | O=C(O)c1ccccc1Nc1cccc(C(F)(F)F)c1 | inactive | inactive | 63.3 µM (active) | 35.6 µM (active) | inactive | inactive | – | –
